High-throughput results from PubChem.
KAT2A inh – qHTS Assay for Inhibitors of GCN5L2. actives 0.21% (n = 390,000). GCN5L2 HAT assay, ThioGlo1 CoA-SH fluorescence. Potency, µM (titrated, usually from 58.9 µM), inactives show at the top dose activity change, negative = inhibition, most hits filed as inhibitors. Histone acetyltransferase KAT2A (Homo sapiens), Q92830
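Titration-based screen in which CoA formation is detected via maleimide probe ThioGlo1 (50uM) turning fluorescent on thiol reaction; substrates H3(1-25) 75uM and acetyl-CoA 70uM, GCN5L2 20nM, 20 min incubation at room temperature.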
DT40 TDP1 CPT – qHTS for Inhibitors of human tyrosyl-DNA phosphodiesterase 1 (TDP1): qHTS in cells in presence of CPT. chicken DT40 Tdp1-/-;hTDP1 cells + 20 nM CPT, ATP luminescence, 48 h. Potency, µM (top dose mostly 46.2 µM), for the others: top-dose activity change, negative = growth inhibition, usual class: inhibitors. actives 12% (n = 420,000). AID 686979, 2013; note: nearly all actives have a fitted effect of over 55% in size
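Chicken DT40 Tdp1-/- cells complemented with human TDP1, 400 cells/well, exposed to compounds plus 20 nM camptothecin for at least 48 h at 37 C; viability read as ATP content by CellTiter-Glo luminescence.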
PLK1 PBD block – qHTS for Inhibitors of PLK1-PDB (polo-like kinase 1 - polo-box domain): Primary Screen; AID 720504, 2013; Serine/threonine-protein kinase PLK1 (Homo sapiens), P53350; Plk1 PBD binding of FITC phosphopeptide, fluorescence polarization; actives 2.8% (n = 360,000); Potency, µM, for the others: max response, negative = inhibition, hits mostly inhibitors; note: series mostly up to about 57 µM; nearly all actives have a fitted effect of over 65% in size
TDP1 block – qHTS Assay for Inhibitors of Tyrosyl-DNA Phosphodiesterase (TDP1); Tyrosyl-DNA phosphodiesterase 1 (Homo sapiens), Q9NUW8; recombinant TDP1, AlphaScreen DNA substrate cleavage; Potency, µM (highest dose often 130 µM), without a hit: at the top dose activity change, negative = inhibition, hits mostly inhibitors; actives 0.28% (n = 350,000); AID 485290, 2010; note: nearly all actives have a fitted effect of over 40% in size
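Signal: AlphaScreen proximity between streptavidin donor and anti-FITC acceptor beads on intact substrate. Reaction: Tdp1 1 nM, substrate 15 nM final, 5 min RT after 15 min compound preincubation.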
TDP1 cell noCPT – qHTS for Inhibitors of human tyrosyl-DNA phosphodiesterase 1 (TDP1): qHTS in cells in absence of CPT | actives 15% (n = 420,000) | AID 686978, 2013 | DT40 Tdp1-/- hTDP1 cells, no CPT, ATP luminescence, 48 h | Potency, µM (titrated, usually from 46.2 µM), for inactives: at the top dose activity change, negative = growth inhibition, hits mostly inhibitors; note: nearly all actives have a fitted effect of over 55% in size
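Camptothecin absent (DMSO only). Human TDP1-complemented DT40 knockout cells, 400 cells/well, 37 °C for minimum 48 hr; ATP measured via CellTiter-Glo, 30 min dark incubation, luminescence.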
VDR inh – Inhibitors of the vitamin D receptor (VDR): qHTS. AID 504847, 2011. actives 0.93% (n = 400,000). Vitamin D3 receptor (Homo sapiens), P11473. Potency, µM, inactives show max response, negative = inhibition, usual class: inhibitors. VDR-SRC2-3 peptide fluorescence polarization, 2 h
Target sequence (P11473 whole entry, looked up): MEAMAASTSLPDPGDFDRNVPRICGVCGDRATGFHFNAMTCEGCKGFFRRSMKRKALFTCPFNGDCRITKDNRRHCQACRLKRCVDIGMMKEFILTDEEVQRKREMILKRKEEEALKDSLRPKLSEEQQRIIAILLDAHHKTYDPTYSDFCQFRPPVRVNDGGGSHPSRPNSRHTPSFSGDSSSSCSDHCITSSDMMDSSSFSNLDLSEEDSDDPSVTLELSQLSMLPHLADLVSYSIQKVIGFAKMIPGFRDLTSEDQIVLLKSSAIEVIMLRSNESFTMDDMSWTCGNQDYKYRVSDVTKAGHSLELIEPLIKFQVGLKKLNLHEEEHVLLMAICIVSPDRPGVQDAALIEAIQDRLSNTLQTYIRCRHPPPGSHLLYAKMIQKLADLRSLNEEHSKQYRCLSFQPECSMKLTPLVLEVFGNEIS
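Reagent solutions, kept cold and dark, are dispensed first; compounds are then pinned in at 23 nl, plates briefly spun, and incubated 2 h at ambient temperature. Inhibition of VDR–SRC2-3 peptide binding is read by fluorescence polarization.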
Numbers without * were called inactive; [ ] = remark or other dose. Most compounds without a hit are left out; they make up all but 18% or so of the library. Calls come from the whole dose curve; as a rule, active = well fitted curve in the direction sought with a large enough effect; inconclusive = small, poorly fitted or top-dose-only effect, or another doubt; inactive = no such curve, though single readings can be large; an effect the other way counts as inactive or inconclusive. % is set by controls: 0 for no effect and ±100 for the full control effect; potency is the fitted concentration of half-maximal effect.

`Nn1cnc2scc(-c3ccc(Cl)cc3)c2c1=O` gave KAT2A inh -4.1%, DT40 TDP1 CPT -8.6%, PLK1 PBD block 0.6%, TDP1 block 1.9%, TDP1 cell noCPT -21.8% and VDR inh -7.7%.
`Cc1nn(-c2ccccc2)c(Cl)c1/C=C1\SC(=S)NC1=O` gave KAT2A inh -6.9%, DT40 TDP1 CPT inconclusive, PLK1 PBD block inconclusive, TDP1 block 10.7%, TDP1 cell noCPT inconclusive and VDR inh -20.6%.
CN1CCN(Cc2c(O)ccc3cc(-c4ccc(Cl)cc4)c(=O)oc23)CC1 was read as KAT2A inh inconclusive, DT40 TDP1 CPT 23.1µM*, TDP1 block 2.7%, TDP1 cell noCPT inconclusive and VDR inh 14.1%.
For COc1ccc(Cl)cc1NC(=O)CSC1=Nc2ccccc2C2=NC(CC(=O)NCc3cccs3)C(=O)N12 (centres undefined) the results were KAT2A inh -15.1%, DT40 TDP1 CPT inconclusive, TDP1 block 0.0%, TDP1 cell noCPT 23.1µM* and VDR inh 5.3%.
COc1ccc(NC(=O)Cn2cnc3sc(C)c(S(=O)(=O)N4CCN(c5ccccc5OC)CC4)c3c2=O)cc1OC was read as KAT2A inh -3.5%, DT40 TDP1 CPT 5.0%, TDP1 block 8.8%, TDP1 cell noCPT 0.4% and VDR inh -4.6%.
Screening Cc1ccc2nc(C(C)(C)C)c(Cc3cccc(F)c3)n2c1 returned DT40 TDP1 CPT 14.6µM*, PLK1 PBD block -2.0% and TDP1 cell noCPT 18.4µM*.
Screening COc1ccc(-c2ccc3c(n2)CCCN3C[C@H](O)CN2CCCc3nc(C)c(C)cc32)cc1 returned TDP1 block 16.4%[21 µM].
CC(=O)N1CCC(N(Cc2ccco2)C(=O)Nc2ccc(C)c(Cl)c2)CC1 was read as KAT2A inh 0.8%, DT40 TDP1 CPT inconclusive, TDP1 block 6.2%, TDP1 cell noCPT inconclusive and VDR inh 5.0%.
CCOCCn1c(SC)nc2c1c(=O)[nH]c(=O)n2C was read as KAT2A inh -2.3%, DT40 TDP1 CPT inconclusive, PLK1 PBD block 23.8µM*, TDP1 block 1.0%, TDP1 cell noCPT inconclusive and VDR inh -16.6%.
Screening O=C(Nc1ccccc1)c1ccccc1N=Cc1cccc(O)c1 returned KAT2A inh -17.3%, DT40 TDP1 CPT -26.5%, PLK1 PBD block -10.2%, TDP1 block -2.7%, TDP1 cell noCPT inconclusive and VDR inh 11.4%.
`CCOC(=O)CC/C(=N\NC(N)=O)c1ccc(OC)c(Cl)c1` gave KAT2A inh -3.9%, DT40 TDP1 CPT 9.0%, PLK1 PBD block -8.2%, TDP1 block -0.5%, TDP1 cell noCPT 6.6% and VDR inh -6.2%.
For Cn1c(=O)c2c(nc(CN3CCN(c4ccccc4F)CC3)n2Cc2ccc(F)cc2)n(C)c1=O the results were KAT2A inh -2.3%, DT40 TDP1 CPT 10.3µM*, TDP1 block 7.0%, TDP1 cell noCPT 10.3µM* and VDR inh -16.8%.
Screening CC(C)OC(=O)CSc1nc(N)c(C#N)cc1C#N returned KAT2A inh -4.7%, DT40 TDP1 CPT 0.6%, PLK1 PBD block -5.8%, TDP1 block -8.2%, TDP1 cell noCPT inconclusive and VDR inh 10.6%.
For CCN(CC)c1ccc(/C=N\N2CCN(Cc3ccc(C)cc3)CC2)cc1 the results were KAT2A inh -10.0%, DT40 TDP1 CPT -0.2%, PLK1 PBD block -4.7%, TDP1 block 11.0%, TDP1 cell noCPT inconclusive and VDR inh 2.3%.
For Cc1cccc(S(=O)(=O)N2CCN(c3nc(-c4cccs4)nc4ccccc34)CC2)c1 the results were DT40 TDP1 CPT -9.5%, TDP1 block 1.9%, TDP1 cell noCPT -12.7% and VDR inh 7.5%.
CC(C)c1ccc(NC(=O)Nc2nc(CN)cs2)cc1 was read as DT40 TDP1 CPT inconclusive, PLK1 PBD block -11.1% and TDP1 cell noCPT inconclusive.
For Cc1ccc(CNCc2ccc3c(c2)n(C)c(=O)n3C)cc1 the results were KAT2A inh 5.3%, DT40 TDP1 CPT -14.9%, TDP1 block 1.6%, TDP1 cell noCPT -15.0% and VDR inh 7.0%.
Screening CN(CC(=O)Nc1c(Cl)cccc1Cl)C(=O)c1ccc2nc[nH]c2c1 returned KAT2A inh -7.1%, DT40 TDP1 CPT -27.3%, PLK1 PBD block -6.0%, TDP1 cell noCPT -19.2% and VDR inh 20.8%.
For CCOC(=O)c1c(-c2ccc(C)cc2)csc1NC(=O)c1cc(=O)c2cc(C)ccc2o1 the results were KAT2A inh inconclusive, DT40 TDP1 CPT -7.0%, TDP1 block -3.7%, TDP1 cell noCPT 4.4% and VDR inh 28.2µM*.
For COc1ccc(-n2cc(CN[C@H]3CCCCNC3=O)c(-c3cccc(F)c3)n2)cc1 the results were KAT2A inh -14.5%, DT40 TDP1 CPT 5.8µM*, PLK1 PBD block 0.8%, TDP1 cell noCPT 5.8µM* and VDR inh 17.7%.
For CCCn1c(N)c(N(CCOC)C(=O)c2cccc(S(=O)(=O)N3CCCc4ccccc43)c2)c(=O)[nH]c1=O the results were KAT2A inh -16.6%, DT40 TDP1 CPT inconclusive, PLK1 PBD block -5.6%, TDP1 block 5.0%, TDP1 cell noCPT inconclusive and VDR inh -12.6%.
For CCc1ccc(NC(=S)N(CCN2CCOCC2)Cc2ccccc2F)cc1 the results were KAT2A inh 0.1%, DT40 TDP1 CPT -6.1%, PLK1 PBD block -3.9%, TDP1 block 4.9%, TDP1 cell noCPT -7.9% and VDR inh 19.3%.
Screening Cn1c2c(c(=O)n(C)c1=O)C(C(F)(F)F)(C(F)(F)F)N=C(c1ccccc1Cl)N2 returned KAT2A inh -9.1%, DT40 TDP1 CPT 23.1µM*, PLK1 PBD block -6.9%, TDP1 block -2.0%, TDP1 cell noCPT inconclusive and VDR inh -3.4%.
Screening CCNCCCNCCCCNCCCNCC returned KAT2A inh -8.2%[0.501 µM], DT40 TDP1 CPT 3.76µM*, TDP1 block 9.9%[56.1 µM], TDP1 cell noCPT 5.31µM* and VDR inh 5.9%.
